Most compounds without a hit are left out; they make up all but 5.8% or so of the library.
TRPV1 agonist: human TRPV1 agonism; activation, % at 8.33 µM; Q8NER1; 320,000 tested, 0.19% active; TRPV1-expressing cells, Fluo-8 calcium influx, agonist mode; AID 540275; in the data active means activation above about 80%; inconclusive means between about 30% and that limit
Target sequence (Q8NER1 whole entry, looked up): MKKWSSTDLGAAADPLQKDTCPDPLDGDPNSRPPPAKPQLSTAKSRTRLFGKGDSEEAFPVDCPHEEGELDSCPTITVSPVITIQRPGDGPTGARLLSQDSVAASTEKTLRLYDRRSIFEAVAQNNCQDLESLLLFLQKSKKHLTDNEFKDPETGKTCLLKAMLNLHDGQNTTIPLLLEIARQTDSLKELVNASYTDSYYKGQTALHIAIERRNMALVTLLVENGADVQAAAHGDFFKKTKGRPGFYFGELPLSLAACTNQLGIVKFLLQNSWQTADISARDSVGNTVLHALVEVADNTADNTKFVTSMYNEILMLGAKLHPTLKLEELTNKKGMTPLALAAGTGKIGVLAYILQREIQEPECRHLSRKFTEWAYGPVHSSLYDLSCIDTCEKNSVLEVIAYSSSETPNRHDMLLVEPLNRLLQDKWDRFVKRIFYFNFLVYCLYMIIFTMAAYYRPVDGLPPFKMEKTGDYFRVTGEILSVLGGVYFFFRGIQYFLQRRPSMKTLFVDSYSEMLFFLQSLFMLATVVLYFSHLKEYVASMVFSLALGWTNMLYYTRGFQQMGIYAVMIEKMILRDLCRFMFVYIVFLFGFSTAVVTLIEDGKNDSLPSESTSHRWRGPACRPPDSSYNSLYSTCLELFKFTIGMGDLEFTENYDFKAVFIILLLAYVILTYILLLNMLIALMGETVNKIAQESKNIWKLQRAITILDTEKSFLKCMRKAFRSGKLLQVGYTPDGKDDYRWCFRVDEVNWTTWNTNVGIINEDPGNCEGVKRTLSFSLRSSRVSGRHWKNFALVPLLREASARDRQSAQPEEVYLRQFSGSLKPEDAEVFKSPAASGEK
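Fluo-8 calcium influx in TRPV1-expressing cells, kinetic read (ex 480/em 520 nm). Compound added and read 3 min for agonist activity, followed by capsaicin at EC20 final and 2 min further read for enhancement.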
TRPV1 PAM: potentiators of human vanilloid receptor 1 (TRPV1). Q8NER1. TRPV1-expressing cells, Fluo-8 calcium influx, capsaicin EC20 potentiation. potentiation, % at 8.33 µM. 320,000 tested, 0.02% active; in the data active means potentiation above about 80%; inconclusive means between about 30% and that limit
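Fluo-8 calcium influx in TRPV1-expressing cells, kinetic read (ex 480/em 520 nm). Compound added and read 3 min for agonist activity, followed by capsaicin at EC20 final and 2 min further read for enhancement.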
uPA generation: cell surface uPA generation inhibition; cell surface uPA generation assay, qHTS; Potency, µM (doses to about 38.3 µM), hits mostly inhibitors; 330,000 tested, 0.31% active; AID 540303; active means well fitted inhibition curve with a large enough effect; inconclusive means small, poorly fitted or top-dose-only effect; inactive means no such curve, though single readings can be large or run the other way; tested in mouse RAW 264.7 cells; further: nearly all actives have a fitted effect of over 55% in size
RORg inh: inhibitors of mouse ROR gamma transcriptional activity; 310,000 tested, 5.4% active; AID 2551; Potency, µM (top dose mostly 53.6 µM), most hits filed as inhibitors; Drosophila S2 Gal4-RORgamma UAS-luciferase reporter, 20 h; further: nearly all actives have a fitted effect of over 60% in size
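Luminescence from a UAS-regulated Photinus luciferase reporter in stably transfected Drosophila Schneider cells is measured; decreased signal marks ROR gamma inhibition. Fusion expression is induced by 700 uM copper sulfate for 20 hr.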
Gal4-VP16 FLuc: Gal4-VP16 reporter inhibition counter-screen; Drosophila S2 Gal4-VP16 UAS-luciferase, luminescence, 20 h; Potency, µM (series often up to 53.6 µM), actives largely listed as inhibitors; 310,000 tested, 3.5% active; AID 2546;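 further: Gal4-VP16 expression switched on by copper sulfate through the metallothionein promoter; nearly all actives have a fitted effect of over 50% in size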
Each line names hits and unclear results; the compound was inactive in the other large screens. Unless noted, the call rests on the fitted dose curve; in most records, active means well fitted curve in the direction sought with a large enough effect; inconclusive means small, poorly fitted or top-dose-only effect, or another doubt; inactive means no such curve, though single readings can be large; an effect the other way counts as inactive or inconclusive.

COc1cc(/C=N/NC(=O)c2ccc(N)cc2)ccc1OC(=O)c1cccc(C)c1	none
O=C(CSC1=NCCS1)Nc1ccnc2ccccc12	Gal4-VP16 FLuc 3.98µM
COc1ccc(C(=O)Nc2ccccc2N2CCOCC2)cc1S(=O)(=O)N1CCOCC1	none (no result: RORg inh, Gal4-VP16 FLuc)
COc1ccc(C(CNC(=O)c2cccc3cccnc23)N(C)C)cc1 (stereo unspecified)	none
COc1cc(C)nc(-n2nc(C)cc2OC)n1	RORg inh 3.16µM, Gal4-VP16 FLuc inconclusive
O=C(NNc1ccccc1[N+](=O)[O-])NC1CCCCC1	none
COc1ccc(N(C(=O)c2ccco2)C(C(=O)NC2CCCC2)c2ccc(N(C)C)cc2)cc1 (stereo unspecified)	none
O=C1N/C(=N/N=C/c2ccccc2O)SC1Cc1ccc(F)cc1 (stereo unspecified)	RORg inh 2.8µM, Gal4-VP16 FLuc 8.9µM
Cc1cc(C(=O)NC2CCCc3c2cnn3-c2ccc(C(C)(C)C)cc2)nn1C (stereo unspecified)	RORg inh inconclusive, Gal4-VP16 FLuc 11µM
Nn1c(SCC(=O)N2CCCCCC2)nnc1-c1ccco1	none (no result: RORg inh, Gal4-VP16 FLuc)
COCCn1c(=O)c(-c2ccc(F)cc2)nc2cnc(N(C)C)nc21	none (no result: TRPV1 agonist, TRPV1 PAM, uPA generation)
CC1(C)Cc2ccccc2C(C(=O)c2ccccc2)=N1	RORg inh 7.94µM
COc1ccc(CC2S/C(=N/N=C/c3ccccc3O)NC2=O)cc1 (stereo unspecified)	RORg inh 5.6µM, Gal4-VP16 FLuc inconclusive
O=C(N/N=C/c1ccc(OC(F)F)cc1)c1ccc(CSc2nc3ccccc3[nH]2)cc1	none
CCOc1ccc(-c2ccc(/C=C3/C(=N)N4C=CSC4=NC3=O)o2)c([N+](=O)[O-])c1	RORg inh 2.5µM, Gal4-VP16 FLuc 3.5µM
Cc1ccc(O)c(CNc2cccc3cccnc23)c1	none
CC(=O)NC(c1cccs1)c1cc([N+](=O)[O-])c2cccnc2c1O (stereo unspecified)	RORg inh 6.3µM, Gal4-VP16 FLuc 16µM
O=C(CCCN1C(=O)/C(=C\c2ccco2)SC1=S)Nc1ccc2ccccc2c1	RORg inh 12.6µM, Gal4-VP16 FLuc 10µM
CCN(CC)S(=O)(=O)c1ccc(O)c(NS(=O)(=O)c2ccccc2F)c1	RORg inh 10µM
COCCNC(=S)N/N=C(\C)c1ccc(C)c([N+](=O)[O-])c1	RORg inh 3.5µM, Gal4-VP16 FLuc 4µM
CCCC[C@@H]1C[C@H]1C(NS(=O)(=O)c1cccc2cccnc12)c1ccc(-c2ccccc2)cc1 (stereo partly specified)	none (no result: TRPV1 agonist, TRPV1 PAM, uPA generation)
CN(Cc1ccccc1)C(=O)c1cccc(NC(=O)C2CCCN(C(=O)OC(C)(C)C)C2)c1 (stereo unspecified)	none (no result: TRPV1 agonist, TRPV1 PAM, RORg inh, Gal4-VP16 FLuc)
Fc1cccc(Cc2noc(CN3CCCCC3c3ccccn3)n2)c1 (stereo unspecified)	TRPV1 agonist inconclusive
O=C(c1ccncc1)N(c1ccc2oc3c(c2c1)CCCC3)S(=O)(=O)c1ccc(F)cc1	none
Cc1cccc(NC(=O)CCC(=O)N/N=C/c2cc([N+](=O)[O-])ccc2O)c1	RORg inh 8.9µM
CCOc1cc(C(=S)N2CCCCC2)ccc1OS(=O)(=O)c1ccc(Cl)cc1	RORg inh 10µM (no result: uPA generation)
O=C(Nc1nnc(-c2cccs2)o1)c1cccc(Oc2ccccc2)c1	uPA generation inconclusive, RORg inh 0.282µM, Gal4-VP16 FLuc 0.562µM (no result: TRPV1 agonist, TRPV1 PAM)
Cc1cccc(OCC(=O)NCC(=O)N/N=C/c2ccc(O)cc2O)c1	uPA generation inconclusive, RORg inh inconclusive
Cn1cccc1C(=O)N1CCC2(CC1)CN(c1ccccn1)C2	none (no result: TRPV1 agonist, TRPV1 PAM, uPA generation)
COCCNC(=S)N/N=C(\C)c1ccc(OC(F)F)cc1	RORg inh 2.2µM, Gal4-VP16 FLuc 7.9µM
Cc1cc(SCC(=O)Nc2cccnc2Cl)nc2ccccc12	none
CCC(=O)NC(c1ccc(OC)cc1)c1cc(Cl)c2cccnc2c1O (stereo unspecified)	TRPV1 agonist 84.3
c1ccc(-c2nnc3sc(-c4csc5c4CCCC5)nn23)cc1	RORg inh 6.3µM, Gal4-VP16 FLuc inconclusive
Cc1ccc(C)c(NC(=S)N/N=C/C(C)c2ccccc2)c1 (stereo unspecified)	RORg inh 0.56µM, Gal4-VP16 FLuc 7.1µM
CCCC(=O)Nc1ccc(-c2nc3cc(C)c(C)cc3o2)cc1	RORg inh 1.3µM, Gal4-VP16 FLuc inconclusive
O=C(CCC(=O)Nc1ccc(Br)cc1)N/N=C/c1cc([N+](=O)[O-])ccc1O	none
S=c1[nH]nc(CN2CCCCC2)n1Cc1ccccc1	RORg inh 3.16µM, Gal4-VP16 FLuc 17.8µM
O=C(Cc1cccc2ccccc12)Nc1nc2ccccc2[nH]1	RORg inh 7.94µM, Gal4-VP16 FLuc 8.91µM (no result: uPA generation)
S=c1[nH]nc(Cc2ccccc2)n1-c1ccc(Cl)cc1	RORg inh 2.2µM, Gal4-VP16 FLuc inconclusive
COCCOC1CCN(C(=O)c2cc(COc3ccc(-n4cncn4)cc3)on2)CC1	none
C[C@@H]1C(=O)O[C@@H]1[C@@H](C)CO[Si](c1ccccc1)(c1ccccc1)C(C)(C)C	none (no result: TRPV1 agonist, TRPV1 PAM, uPA generation)
S=c1[nH]nc(Cc2ccccc2)n1-c1ccccc1	RORg inh 11µM, Gal4-VP16 FLuc 20µM
Cc1noc(C)c1-c1ccc2ncnc(NCC3CCN(C)CC3)c2c1	none (no result: TRPV1 agonist, TRPV1 PAM, uPA generation)
CCOC(=O)CNC(=O)Cn1cnc2c(nnn2-c2ccccc2)c1=O	none
CCOC(=O)/C(=N\Nc1ncnc2ccccc12)c1ccc(C)cc1	TRPV1 agonist inconclusive, RORg inh 5.6µM, Gal4-VP16 FLuc 13µM
COc1ccccc1-n1cnc2cc(NCc3ccccc3O)ccc21	none
O=C(O)c1ccc(-n2c(-c3ccccc3)n[nH]c2=S)cc1	none
O=C(COC(=O)c1ccccn1)Nc1nc(-c2cccc([N+](=O)[O-])c2)cs1	RORg inh 13µM, Gal4-VP16 FLuc 35µM
C#CC(=O)N(c1cccc(OC)c1)C(C(=O)NC1CCCC1)c1cccs1 (stereo unspecified)	uPA generation inconclusive, RORg inh 1.58µM, Gal4-VP16 FLuc 5.01µM
CCOC(=O)c1c(-c2cccc([N+](=O)[O-])c2)csc1NC(=O)CCCOc1ccccc1OC	TRPV1 PAM inconclusive
CC(C)NC(=O)CN1C(=O)c2ccccc2S1(=O)=O	none
COC(=O)CNC(=O)CN1C(=O)N(c2cccc(Cl)c2)C(N(O)C(=O)Nc2cccc(Cl)c2)C1(C)C (stereo unspecified)	RORg inh inconclusive, Gal4-VP16 FLuc inconclusive
O=C(CC(=O)c1ccccc1)c1ccccc1	RORg inh 3.98µM, Gal4-VP16 FLuc 7.94µM (no result: TRPV1 agonist, TRPV1 PAM)
CCn1nnnc1NCc1cccc(Cl)c1	none
Cc1ccc(OCc2ccc(C(=O)Nc3nc4ccccc4n3C)o2)c([N+](=O)[O-])c1	TRPV1 PAM inconclusive, RORg inh 5.6µM, Gal4-VP16 FLuc 3.2µM
CC(C)(C)OC(=O)NCCCC[C@H](NC(=O)c1[nH]cnc1C(=O)Nc1ccccc1)C(=O)OC(C)(C)C	TRPV1 agonist inconclusive, uPA generation inconclusive, RORg inh 13µM, Gal4-VP16 FLuc inconclusive
CC1(C)C(=O)C(c2ccccc2)=C2CN3C(=O)N(CCc4ccccc4)C(=O)C3(Cc3ccccc3)C=C21 (stereo unspecified)	none (no result: TRPV1 agonist, TRPV1 PAM, uPA generation)
CCOC(=O)C(CS)NCCN[C@@H](CS)C(=O)OCC (stereo partly specified)	none (no result: TRPV1 agonist, TRPV1 PAM, uPA generation)
CC(C)(C)C1=NN(C(=O)c2ccccc2)C(O)(C(C)(C)C)C1 (stereo unspecified)	none

Assay outcomes (PubChem)
